Consider one sequence from PMC7862700, “An all-to-all approach to the identification of sequence-specific readers for epigenetic DNA modifications on cytosine”.

Assay in all cases: DAPPL (digital affinity profiling via proximity ligation, sequencing); 10 mM Tris-HCl pH 7.5, 50 mM NaCl, 1 mM DTT, 4% glycerol, room temperature, 30 min; GST-TFs on glutathione beads, 16-mer random dsDNA library, 0.1% formaldehyde crosslink after washing; high values mean tight binding
Common to all, as to settings: protein: recombinant; tags: N-terminal GST; dsDNA, one strand shown

One test concerns the target T1, FLI1 (Homo sapiens, UniProt Q01543 1-452).
T1 sequence: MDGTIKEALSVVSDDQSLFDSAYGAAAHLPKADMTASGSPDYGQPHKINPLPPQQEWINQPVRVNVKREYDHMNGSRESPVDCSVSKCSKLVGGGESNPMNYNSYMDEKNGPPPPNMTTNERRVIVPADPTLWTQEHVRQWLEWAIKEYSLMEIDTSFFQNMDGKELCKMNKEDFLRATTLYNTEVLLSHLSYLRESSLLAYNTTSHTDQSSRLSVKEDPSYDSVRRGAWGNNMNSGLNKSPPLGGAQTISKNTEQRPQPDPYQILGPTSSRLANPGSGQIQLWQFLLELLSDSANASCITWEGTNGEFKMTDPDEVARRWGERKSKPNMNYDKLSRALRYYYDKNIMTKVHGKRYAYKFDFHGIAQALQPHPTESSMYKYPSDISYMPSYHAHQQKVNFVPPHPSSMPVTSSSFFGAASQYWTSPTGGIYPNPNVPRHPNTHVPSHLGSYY
In short, it runs like this: (§1)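 Pools were built from human transcription factors expressed in yeast as GST fusions, captured on glutathione beads and DNA-barcoded, along with a tag-only sample. Incubation with 200 nmole of a 16-mer random double-stranded DNA library lasted 30 min at room temperature in Tris/NaCl/DTT/glycerol buffer, and was followed by washing, 0.1% formaldehyde crosslinking, proximity ligation, PCR amplification and Illumina NextSeq500 sequencing. Binding signal is the quotient of each hexamer's read frequency for a factor and its frequency for the tag-only sample.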

The next test deals with T2, ELK1 (Homo sapiens, UniProt P19419 1-428).
T2 sequence: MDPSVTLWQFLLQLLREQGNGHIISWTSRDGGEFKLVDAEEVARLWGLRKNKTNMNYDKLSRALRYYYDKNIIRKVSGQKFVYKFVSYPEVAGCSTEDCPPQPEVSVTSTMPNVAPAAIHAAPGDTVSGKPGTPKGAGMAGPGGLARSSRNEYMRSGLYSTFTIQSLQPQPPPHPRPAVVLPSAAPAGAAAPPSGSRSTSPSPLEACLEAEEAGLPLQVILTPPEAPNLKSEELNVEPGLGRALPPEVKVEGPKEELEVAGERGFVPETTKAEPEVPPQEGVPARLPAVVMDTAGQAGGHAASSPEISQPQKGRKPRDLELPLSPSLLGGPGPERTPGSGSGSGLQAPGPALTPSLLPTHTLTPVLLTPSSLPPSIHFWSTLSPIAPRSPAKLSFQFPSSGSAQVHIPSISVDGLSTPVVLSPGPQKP
In short, it runs like this:
as §1

The target in another test is T3, GABPA (Homo sapiens, UniProt Q06546 1-454).
T3 sequence: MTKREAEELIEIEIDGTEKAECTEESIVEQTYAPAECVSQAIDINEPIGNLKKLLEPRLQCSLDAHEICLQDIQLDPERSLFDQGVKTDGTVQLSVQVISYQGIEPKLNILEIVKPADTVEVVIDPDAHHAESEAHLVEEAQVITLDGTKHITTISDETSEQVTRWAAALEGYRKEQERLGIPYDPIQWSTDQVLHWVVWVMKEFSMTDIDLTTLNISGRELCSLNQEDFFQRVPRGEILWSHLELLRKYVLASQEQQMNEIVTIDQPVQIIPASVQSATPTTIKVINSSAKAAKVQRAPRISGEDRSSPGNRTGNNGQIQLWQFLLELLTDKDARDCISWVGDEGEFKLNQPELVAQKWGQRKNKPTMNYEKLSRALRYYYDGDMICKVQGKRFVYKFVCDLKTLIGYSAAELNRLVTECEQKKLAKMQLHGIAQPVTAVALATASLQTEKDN
The method in brief: as §1

The next test deals with T4, ERG (Homo sapiens, UniProt P11308 1-479).
T4 sequence: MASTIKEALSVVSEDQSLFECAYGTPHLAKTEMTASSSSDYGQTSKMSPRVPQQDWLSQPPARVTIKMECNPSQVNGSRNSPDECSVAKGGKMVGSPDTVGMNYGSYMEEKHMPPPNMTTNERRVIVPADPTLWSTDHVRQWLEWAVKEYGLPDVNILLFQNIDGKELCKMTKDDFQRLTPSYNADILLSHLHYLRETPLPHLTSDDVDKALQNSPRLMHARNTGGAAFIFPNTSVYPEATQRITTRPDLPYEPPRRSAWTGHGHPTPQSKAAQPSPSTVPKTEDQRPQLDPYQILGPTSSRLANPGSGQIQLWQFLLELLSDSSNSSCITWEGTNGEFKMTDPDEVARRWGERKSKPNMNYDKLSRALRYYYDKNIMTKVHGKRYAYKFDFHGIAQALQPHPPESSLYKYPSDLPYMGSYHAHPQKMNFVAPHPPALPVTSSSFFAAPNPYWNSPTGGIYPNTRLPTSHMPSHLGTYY
The method in brief: as §1

A further test concerns the target ELF1 (Homo sapiens, UniProt P32519 1-619). In short, it runs like this:
as §1

For another test, the target named is T5, EHF (Homo sapiens, UniProt Q9NZC4 1-300).
T5 sequence: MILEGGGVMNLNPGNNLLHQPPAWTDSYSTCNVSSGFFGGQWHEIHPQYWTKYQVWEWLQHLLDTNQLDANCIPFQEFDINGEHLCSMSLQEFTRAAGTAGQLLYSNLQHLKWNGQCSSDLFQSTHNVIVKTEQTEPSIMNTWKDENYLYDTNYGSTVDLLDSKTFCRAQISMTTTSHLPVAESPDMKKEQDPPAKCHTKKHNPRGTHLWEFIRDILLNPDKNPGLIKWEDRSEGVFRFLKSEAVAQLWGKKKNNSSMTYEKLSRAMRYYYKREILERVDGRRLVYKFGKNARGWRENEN
In short, it runs like this: as §1

Another test deals with SPI1 (Homo sapiens, UniProt P17947 1-270). In short, it runs like this:
as §1

A further test deals with SPIB (Homo sapiens, UniProt Q01892 1-262). The method in brief:
as §1

The next test addresses T6, ELK3 (Homo sapiens, UniProt P41970 1-407).
T6 sequence: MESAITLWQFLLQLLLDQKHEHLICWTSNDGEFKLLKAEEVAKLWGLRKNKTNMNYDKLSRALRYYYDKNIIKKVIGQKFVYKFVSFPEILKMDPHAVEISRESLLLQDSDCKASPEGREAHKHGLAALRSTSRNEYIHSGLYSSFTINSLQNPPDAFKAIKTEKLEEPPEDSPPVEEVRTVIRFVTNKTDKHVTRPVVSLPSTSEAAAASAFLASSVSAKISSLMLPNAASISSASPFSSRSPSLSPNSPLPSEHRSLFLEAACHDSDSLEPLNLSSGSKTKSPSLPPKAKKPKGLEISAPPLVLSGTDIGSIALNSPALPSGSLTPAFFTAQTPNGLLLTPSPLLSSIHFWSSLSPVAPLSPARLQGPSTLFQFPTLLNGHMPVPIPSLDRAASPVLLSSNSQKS
The method in brief: as §1

In another test the target is T7, FEV (Homo sapiens, UniProt Q99581 1-238).
T7 sequence: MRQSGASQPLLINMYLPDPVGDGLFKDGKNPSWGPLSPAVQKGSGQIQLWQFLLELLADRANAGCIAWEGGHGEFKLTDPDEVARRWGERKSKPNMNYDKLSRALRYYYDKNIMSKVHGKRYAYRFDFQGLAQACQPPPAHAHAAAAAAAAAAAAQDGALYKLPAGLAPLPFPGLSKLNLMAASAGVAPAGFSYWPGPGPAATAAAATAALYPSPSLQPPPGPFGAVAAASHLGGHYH
In short, it runs like this:
as §1

The next test has as its target ETV5 (Homo sapiens, UniProt P41161 1-510). In short, it runs like this: as §1
The target in a further test is ELF4 (Homo sapiens, UniProt Q99607 1-663). In short, it runs like this: as §1
ELF4, sequence (Q99607 whole entry): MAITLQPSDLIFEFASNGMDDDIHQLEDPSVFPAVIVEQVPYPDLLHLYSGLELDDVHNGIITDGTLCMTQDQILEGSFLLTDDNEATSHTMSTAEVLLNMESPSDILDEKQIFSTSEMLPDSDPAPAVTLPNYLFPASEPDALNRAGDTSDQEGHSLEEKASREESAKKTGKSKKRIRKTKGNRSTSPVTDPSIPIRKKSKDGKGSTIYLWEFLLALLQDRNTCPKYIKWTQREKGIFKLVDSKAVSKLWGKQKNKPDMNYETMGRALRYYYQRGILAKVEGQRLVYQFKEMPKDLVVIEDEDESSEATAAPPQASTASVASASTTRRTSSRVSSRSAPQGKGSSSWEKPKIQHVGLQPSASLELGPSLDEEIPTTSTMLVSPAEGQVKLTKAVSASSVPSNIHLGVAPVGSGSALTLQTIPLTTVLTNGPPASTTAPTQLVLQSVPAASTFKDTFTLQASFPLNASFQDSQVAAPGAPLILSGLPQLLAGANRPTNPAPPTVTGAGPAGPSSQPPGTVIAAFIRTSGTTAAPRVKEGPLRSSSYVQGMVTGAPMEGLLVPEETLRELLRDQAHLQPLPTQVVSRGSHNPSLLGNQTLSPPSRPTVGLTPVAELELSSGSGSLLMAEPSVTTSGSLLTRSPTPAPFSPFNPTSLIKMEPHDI
The next test deals with ETV1 (Homo sapiens, UniProt P50549 1-477). In short, it runs like this:
as §1

In the next test the target is T8, ERF (Homo sapiens, UniProt P50548 1-548).
T8 sequence: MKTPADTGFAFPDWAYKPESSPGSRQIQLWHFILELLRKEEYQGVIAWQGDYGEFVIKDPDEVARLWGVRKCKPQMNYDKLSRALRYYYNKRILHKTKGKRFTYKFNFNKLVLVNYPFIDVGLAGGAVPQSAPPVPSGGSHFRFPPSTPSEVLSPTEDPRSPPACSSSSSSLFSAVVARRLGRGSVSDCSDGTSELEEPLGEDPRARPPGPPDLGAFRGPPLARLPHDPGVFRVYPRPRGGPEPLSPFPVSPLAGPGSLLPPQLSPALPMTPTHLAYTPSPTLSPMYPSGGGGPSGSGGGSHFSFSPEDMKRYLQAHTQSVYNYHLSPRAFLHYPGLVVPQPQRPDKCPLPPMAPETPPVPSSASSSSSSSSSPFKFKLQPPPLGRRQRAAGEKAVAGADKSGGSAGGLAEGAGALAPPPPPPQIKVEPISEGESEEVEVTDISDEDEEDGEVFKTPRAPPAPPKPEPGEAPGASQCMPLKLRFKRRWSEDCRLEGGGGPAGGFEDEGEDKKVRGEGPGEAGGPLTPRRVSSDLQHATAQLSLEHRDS
In short, it runs like this: as §1

The target in a further test is T9, ETV3L (Homo sapiens, UniProt Q6ZN32 1-361).
T9 sequence: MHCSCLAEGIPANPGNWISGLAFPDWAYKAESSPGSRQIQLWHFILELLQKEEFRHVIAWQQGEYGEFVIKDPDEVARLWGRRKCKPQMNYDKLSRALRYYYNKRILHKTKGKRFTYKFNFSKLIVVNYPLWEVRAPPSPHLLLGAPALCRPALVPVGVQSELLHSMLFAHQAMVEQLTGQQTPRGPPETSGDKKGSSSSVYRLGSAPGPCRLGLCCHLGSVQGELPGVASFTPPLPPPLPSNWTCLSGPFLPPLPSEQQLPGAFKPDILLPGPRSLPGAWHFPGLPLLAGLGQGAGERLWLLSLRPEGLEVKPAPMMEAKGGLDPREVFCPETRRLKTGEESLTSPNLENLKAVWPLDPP
In short, it runs like this: as §1

The target in a further test is T10, ETS2 (Homo sapiens, UniProt P15036 1-469).
T10 sequence: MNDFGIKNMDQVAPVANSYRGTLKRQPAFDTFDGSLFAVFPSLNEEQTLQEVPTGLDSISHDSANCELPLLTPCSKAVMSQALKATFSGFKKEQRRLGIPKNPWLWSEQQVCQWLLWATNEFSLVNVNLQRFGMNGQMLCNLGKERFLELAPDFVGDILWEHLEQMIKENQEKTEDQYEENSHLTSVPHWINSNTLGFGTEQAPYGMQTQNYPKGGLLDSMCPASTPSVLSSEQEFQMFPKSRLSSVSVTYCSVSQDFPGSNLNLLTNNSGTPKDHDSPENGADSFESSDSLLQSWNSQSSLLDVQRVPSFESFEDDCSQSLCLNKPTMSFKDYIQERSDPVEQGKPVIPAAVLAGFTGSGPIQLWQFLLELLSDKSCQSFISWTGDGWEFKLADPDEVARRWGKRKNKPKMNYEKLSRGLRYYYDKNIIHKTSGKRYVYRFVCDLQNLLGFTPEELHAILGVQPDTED
The method in brief:
as §1

In the next test the target is T11, ELF5 (Homo sapiens, UniProt Q9UKW6-2 1-255).
T11 sequence: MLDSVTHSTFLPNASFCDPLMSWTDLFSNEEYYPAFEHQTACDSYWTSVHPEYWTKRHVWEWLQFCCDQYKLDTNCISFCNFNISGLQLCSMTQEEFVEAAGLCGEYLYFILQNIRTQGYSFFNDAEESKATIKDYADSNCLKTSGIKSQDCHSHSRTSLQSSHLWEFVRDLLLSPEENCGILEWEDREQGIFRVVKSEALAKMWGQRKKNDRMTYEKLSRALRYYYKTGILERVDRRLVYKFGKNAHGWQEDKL
The method in brief: as §1

Another test addresses T12, ETV3 (Homo sapiens, UniProt P41162-2 1-143).
T12 sequence: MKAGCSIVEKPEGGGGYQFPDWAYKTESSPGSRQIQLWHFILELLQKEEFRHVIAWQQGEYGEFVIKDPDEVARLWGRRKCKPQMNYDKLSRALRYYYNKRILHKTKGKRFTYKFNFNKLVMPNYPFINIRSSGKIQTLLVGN
In short, it runs like this: as §1

SPIB, sequence (Q01892 whole entry): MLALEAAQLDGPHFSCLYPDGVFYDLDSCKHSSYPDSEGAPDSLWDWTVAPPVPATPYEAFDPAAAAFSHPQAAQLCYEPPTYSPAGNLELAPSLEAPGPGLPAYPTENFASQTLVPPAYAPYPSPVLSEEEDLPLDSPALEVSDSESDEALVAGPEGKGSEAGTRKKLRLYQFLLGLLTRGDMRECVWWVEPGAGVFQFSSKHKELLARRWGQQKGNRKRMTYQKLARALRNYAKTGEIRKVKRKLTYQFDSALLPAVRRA
ETV5, sequence (P41161 whole entry): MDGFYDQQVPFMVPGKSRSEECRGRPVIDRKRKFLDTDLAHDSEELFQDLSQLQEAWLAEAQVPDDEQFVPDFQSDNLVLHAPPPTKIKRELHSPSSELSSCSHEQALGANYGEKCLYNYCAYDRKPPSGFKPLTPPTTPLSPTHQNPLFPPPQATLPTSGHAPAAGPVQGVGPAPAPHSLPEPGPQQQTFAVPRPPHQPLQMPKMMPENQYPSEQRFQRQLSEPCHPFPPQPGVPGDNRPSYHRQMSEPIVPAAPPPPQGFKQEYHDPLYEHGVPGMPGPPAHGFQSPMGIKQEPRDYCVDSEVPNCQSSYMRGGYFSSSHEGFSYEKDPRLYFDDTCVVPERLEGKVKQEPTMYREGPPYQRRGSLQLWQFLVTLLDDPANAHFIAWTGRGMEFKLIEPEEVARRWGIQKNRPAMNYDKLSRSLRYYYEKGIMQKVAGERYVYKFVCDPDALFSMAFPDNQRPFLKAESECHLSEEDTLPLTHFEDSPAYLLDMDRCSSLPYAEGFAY
ELF1, sequence (P32519 whole entry): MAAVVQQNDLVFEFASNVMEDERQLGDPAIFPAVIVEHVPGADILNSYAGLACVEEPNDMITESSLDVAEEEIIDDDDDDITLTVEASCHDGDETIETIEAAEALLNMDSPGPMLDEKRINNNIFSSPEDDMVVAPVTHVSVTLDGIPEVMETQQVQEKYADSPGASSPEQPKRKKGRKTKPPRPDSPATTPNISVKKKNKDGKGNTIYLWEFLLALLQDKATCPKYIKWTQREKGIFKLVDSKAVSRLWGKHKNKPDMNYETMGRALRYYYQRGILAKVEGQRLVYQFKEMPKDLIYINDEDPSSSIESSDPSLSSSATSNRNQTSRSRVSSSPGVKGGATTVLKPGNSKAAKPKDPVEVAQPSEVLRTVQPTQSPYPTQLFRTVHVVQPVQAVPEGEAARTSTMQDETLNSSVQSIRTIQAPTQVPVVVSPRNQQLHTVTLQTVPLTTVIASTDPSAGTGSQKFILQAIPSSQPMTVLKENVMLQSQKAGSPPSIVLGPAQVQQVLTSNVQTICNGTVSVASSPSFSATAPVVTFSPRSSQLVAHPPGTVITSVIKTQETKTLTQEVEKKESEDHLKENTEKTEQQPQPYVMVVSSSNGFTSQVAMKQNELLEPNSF
ETV1, sequence (P50549 whole entry): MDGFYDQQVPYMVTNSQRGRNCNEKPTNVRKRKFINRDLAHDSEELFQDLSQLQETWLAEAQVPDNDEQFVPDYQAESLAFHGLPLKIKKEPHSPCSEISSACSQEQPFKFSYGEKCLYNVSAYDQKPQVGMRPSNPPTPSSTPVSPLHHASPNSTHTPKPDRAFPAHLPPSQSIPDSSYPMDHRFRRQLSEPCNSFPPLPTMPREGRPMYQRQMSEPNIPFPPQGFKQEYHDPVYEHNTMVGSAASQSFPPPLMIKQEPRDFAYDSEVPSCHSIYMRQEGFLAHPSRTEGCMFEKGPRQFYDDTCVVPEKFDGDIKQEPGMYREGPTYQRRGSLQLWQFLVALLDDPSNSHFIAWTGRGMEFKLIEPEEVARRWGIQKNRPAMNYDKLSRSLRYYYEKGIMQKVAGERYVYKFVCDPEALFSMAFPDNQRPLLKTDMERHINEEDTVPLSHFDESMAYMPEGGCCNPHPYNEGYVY

Take GCAATT: the binding signal with FLI1 was 1.17 fold enrichment (6-mer frequency, TF over GST control); with ELK1, 1.15 fold enrichment (6-mer frequency, TF over GST control); with GABPA, 1.14 fold enrichment (6-mer frequency, TF over GST control); with ERG, 1.02 fold enrichment (6-mer frequency, TF over GST control); with ELF1, 1.06 fold enrichment (6-mer frequency, TF over GST control); in the test with EHF, 1.09 fold enrichment (6-mer frequency, TF over GST control). Besides, the binding signal with SPI1 is 1.23 fold enrichment (6-mer frequency, TF over GST control); with SPIB, 1.21 fold enrichment (6-mer frequency, TF over GST control); with ELK3, 1.05 fold enrichment (6-mer frequency, TF over GST control); with FEV, 1.14 fold enrichment (6-mer frequency, TF over GST control); with ETV5, 1.12 fold enrichment (6-mer frequency, TF over GST control); with ELF4, 1.12 fold enrichment (6-mer frequency, TF over GST control). The binding signal in the test with ETV1 was 1.06 fold enrichment (6-mer frequency, TF over GST control); in the test with ERF, 1.2 fold enrichment (6-mer frequency, TF over GST control); in the test with ETV3L, 1.08 fold enrichment (6-mer frequency, TF over GST control); with ETS2 it was 1.09 fold enrichment (6-mer frequency, TF over GST control); with ELF5, 1.08 fold enrichment (6-mer frequency, TF over GST control); with ETV3 it was 1.18 fold enrichment (6-mer frequency, TF over GST control).
